The target of experiment [1] is CCAAT/enhancer-binding protein beta (Homo sapiens) (UniProt P17676). Kind of experiment: ATG_C_EBP_CIS: Attagene CIS-FACTORIAL HepG2 Assay for human CCAAT/Enhancer Binding Protein (C/EBP) beta (AID 2282927). The following applies: HepG2 Attagene cis-factorial transcription factor reporter; actives raise or lower the signal. In a few lines:
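Endogenous transcription factor activity in human liver HepG2 cells is inferred from induction of a CEBPB-linked reporter mRNA. Exposure lasts 24 h; activity is fitted in both directions relative to DMSO.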

Experiment [2] in a line: ATG_CMV_CIS: Attagene CIS-FACTORIAL HepG2 Assay for human CMV (Internal Marker) (AID 2282928).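 Note: endpoint acts as a background internal control marker rather than a target.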 The note with it: HepG2 CMV promoter reporter, transcription factor profiling; actives raise or lower the signal. In outline: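 After transient transfection of HepG2 with reporter transcription units driven by cis-regulatory promoters, cells receive test chemical for 24 h. Labeled reporter amplicons, digested with HpaI, are sized and quantified by capillary electrophoresis against DMSO.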

Experiment [3] in a line: ATG_DR4_LXR_CIS: Attagene CIS-FACTORIAL HepG2 Assay for human Liver X Receptor (LXR), DR4 submotif (AID 2282929). The note with it: HepG2 Attagene DR4 cis-reporter, mRNA transcription; actives raise or lower the signal. In outline:
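The endpoint is DR4-element-driven reporter transcripts after 24 h chemical exposure of transfected HepG2 cells. These were measured via RT-PCR and capillary electrophoresis, and gain or loss of signal was fitted relative to DMSO controls.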

For experiment [4], the target named is Aryl hydrocarbon receptor (Homo sapiens) (UniProt P35869). Kind of experiment: ATG_Ahr_CIS: Attagene CIS-FACTORIAL HepG2 Assay for human Aryl Hydrocarbon Receptor (Ahr) (AID 2282930). The note with it: HepG2 AhR cis-factorial reporter transcription; actives raise or lower the signal. In outline:
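Transient MRTU transfection of HepG2 → 24 h compound exposure → total RNA, oligo(dT) RT → PCR, 6-FAM extension, HpaI cut → CE fluorescence. DMSO = baseline; bidirectional curve fit.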

A short description of experiment [5]: ATG_AP_1_CIS: Attagene CIS-FACTORIAL HepG2 Assay for human Activator Protein 1 (AP-1) (AID 2282931). The note with it: HepG2 Attagene cis-factorial AP-1 reporter mRNA; actives raise or lower the signal. In outline: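 Readout is reporter transcript level from endogenous transcription factor activity, quantified by RT-PCR with fluorescent primer extension and capillary electrophoresis. Transiently transfected HepG2 cells, 24 h exposure. Curves fitted both directions versus DMSO.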

Experiment [6] in a line: ATG_AP_2_CIS: Attagene CIS-FACTORIAL HepG2 Assay for human Activator Protein 2 (AP-2) (AID 2282932). The following applies: HepG2 AP-2 cis-reporter, Attagene transcription factor profiling; actives raise or lower the signal. In a few lines:
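Step one: transient transfection of HepG2 with reporter transcription units. Step two: 24 h chemical exposure. Step three: RNA extraction, RT-PCR, labelled fragment analysis by capillary electrophoresis; DMSO serves as baseline.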

For experiment [7], the target named is Retinoic acid receptor alpha (Homo sapiens) (UniProt P10276). Briefly: ATG_DR5_RAR_CIS: Attagene CIS-FACTORIAL HepG2 Assay for human Retinoic Acid Receptor Alpha (RARE), DR5 submotif (AID 2282934).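 For AC50: reporter responds to endogenous RAR alpha beta and gamma in HepG2 not RARA alone.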 The following applies: HepG2 Attagene cis-factorial RARE DR5 reporter, mRNA; actives raise or lower the signal. In outline:
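Transient MRTU transfection of HepG2; 24 h compound treatment; TriZol RNA, oligo(dT) RT, PCR, FAM labelling, capillary electrophoresis. Bidirectional fit vs DMSO. Endogenous TF activity at DR5 RARE.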

In experiment [8] the target is Transcription factor E2F1 (Homo sapiens) (UniProt Q01094). Kind of experiment: ATG_E2F_CIS: Attagene CIS-FACTORIAL HepG2 Assay for human E2F Transcription Factor 1 (AID 2282935). The note with it: HepG2 Attagene cis-reporter, E2F reporter RNA transcripts; actives raise or lower the signal. In outline:
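Total RNA from 24 h-treated, reporter-transfected HepG2 cells undergoes DNase I treatment, oligo(dT) reverse transcription, PCR and 6-FAM primer extension before capillary electrophoresis.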

Experiment [9] can be described thus: ATG_E_Box_CIS: Attagene CIS-FACTORIAL HepG2 Assay for human Enhancer Box (E-box) (AID 2282936). The note with it: HepG2 E-box cis-reporter transcription, actives raise or lower the signal. In outline:
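DMSO served as negative control and baseline for bidirectional fitting. Human hepatoma HepG2 cells, transiently transfected with cis-reporter constructs, were dosed 24 h; reporter mRNA read by RT-PCR and capillary electrophoresis.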

Experiment [10] in a line: ATG_M_61_CIS: Attagene CIS-FACTORIAL HepG2 Assay for M61 Transcription Factor (Internal Marker) (AID 2282937). The note with it: HepG2 Attagene CIS-FACTORIAL M61 internal marker reporter; actives raise or lower the signal. In outline: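 Readout is reporter mRNA by RT-PCR, fluorescent primer extension and capillary electrophoresis, with gain or loss fitted relative to DMSO. Transfected HepG2 cells carrying endogenous-TF-driven cis reporters were exposed to chemicals for 24 hours.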

The nature of experiment [11]: ATG_EGR_CIS: Attagene CIS-FACTORIAL HepG2 Assay for human Early Growth Response 1 (EGR1) (AID 2282938). The note with it: HepG2 Attagene CIS-FACTORIAL EGR reporter mRNA; actives raise or lower the signal. In a few lines:
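After 24 h compound exposure, RNA from reporter-transfected HepG2 cells was reverse-transcribed, PCR-amplified, fluorescently labelled and resolved by capillary electrophoresis. EGR1 reporter transcript changes, up or down, were fitted against DMSO, reflecting endogenous transcription-factor activity.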

Experiment [12] in a line: ATG_M_19_CIS: Attagene CIS-FACTORIAL HepG2 Assay for M19 Transcription Factor (Internal Marker) (AID 2282939). The following applies: HepG2 Attagene CIS-FACTORIAL M19 internal marker reporter; actives raise or lower the signal. In a few lines: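 Following a 24 h exposure, RNA from transfected HepG2 cells was reverse-transcribed, PCR-amplified with reporter-specific primers, end-labelled with 6-FAM and HpaI-digested before capillary separation. Values represent gain or loss versus DMSO.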

The nature of experiment [13]: ATG_Ets_CIS: Attagene CIS-FACTORIAL HepG2 Assay for human Erythroblast Transformation Specific (ETS) (AID 2282941). The following applies: HepG2 ETS cis-reporter transcription, actives raise or lower the signal. In outline: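 Human HepG2 hepatoma cells were transiently transfected with promoter-driven reporter constructs and treated for 24 hours. Reporter transcripts were quantified by RT-PCR with fluorescent primer extension; bidirectional curve fitting used DMSO as reference.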

The target in experiment [14] is Hepatocyte nuclear factor 3-beta (Homo sapiens) (UniProt Q9Y261). Briefly: ATG_FoxA2_CIS: Attagene CIS-FACTORIAL HepG2 Assay for human Forkhead box A2 (FOXA2) (AID 2282942). The note with it: HepG2 cis-reporter transcription factor activity, 24 h; actives raise or lower the signal. In outline: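 Endogenous transcription factor activity is captured via cis-element-driven reporter transcripts in transfected HepG2. Total RNA taken at 24 h post-dosing; labelled RT-PCR products resolved by capillary electrophoresis. Gain or loss fitted versus DMSO.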
Hepatocyte nuclear factor 3-beta (Homo sapiens), sequence (Q9Y261 whole entry, looked up): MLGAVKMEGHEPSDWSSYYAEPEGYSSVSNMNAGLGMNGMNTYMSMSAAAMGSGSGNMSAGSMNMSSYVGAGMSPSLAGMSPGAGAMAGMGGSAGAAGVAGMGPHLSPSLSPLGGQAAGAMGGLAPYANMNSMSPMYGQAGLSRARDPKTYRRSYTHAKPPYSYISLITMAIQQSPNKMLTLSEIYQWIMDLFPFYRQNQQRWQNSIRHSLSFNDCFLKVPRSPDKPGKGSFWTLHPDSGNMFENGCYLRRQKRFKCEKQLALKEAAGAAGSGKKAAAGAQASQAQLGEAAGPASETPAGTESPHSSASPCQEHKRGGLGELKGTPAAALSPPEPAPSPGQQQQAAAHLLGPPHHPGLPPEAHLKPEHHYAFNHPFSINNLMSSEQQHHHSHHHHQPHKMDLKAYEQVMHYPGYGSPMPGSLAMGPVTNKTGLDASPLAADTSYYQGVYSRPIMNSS

Experiment [15] in a line: ATG_FoxO_CIS: Attagene CIS-FACTORIAL HepG2 Assay for human Forkhead box O (FoxO) (AID 2282943). The note with it: HepG2 Attagene cis-reporter, FoxO element, mRNA; actives raise or lower the signal. In outline:
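HepG2, transient MRTU transfection (cis element, endogenous TFs). Dose 24 h. TriZol RNA → oligo(dT) RT → PCR → 6-FAM primer extension → HpaI cut → CE. Gain/loss vs DMSO.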

A short description of experiment [16]: ATG_GATA_CIS: Attagene CIS-FACTORIAL HepG2 Assay for human GATA Binding Protein (AID 2282944). The following applies: HepG2 GATA cis-element reporter, Attagene multiplex mRNA; actives raise or lower the signal. In outline: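 DMSO serves as negative control and baseline for bidirectional fitting of reporter mRNA changes. HepG2 cells bearing transiently transfected cis-promoter reporters were exposed 24 h; transcripts detected via RT-PCR and capillary electrophoresis.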

Experiment [17] can be described thus: ATG_GLI_CIS: Attagene CIS-FACTORIAL HepG2 Assay for human Zinc Finger Protein GLI1 (AID 2282945). The note with it: HepG2, Attagene cis-factorial reporter mRNA, GLI element; actives raise or lower the signal. In a few lines:
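Bidirectional curve fits relative to DMSO, using reporter mRNA levels from RT-PCR plus capillary electrophoresis. Cells were HepG2 transiently carrying cis-regulated reporter constructs, harvested 24 h after dosing.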

The nature of experiment [18]: ATG_BRE_CIS: Attagene CIS-FACTORIAL HepG2 Assay for human Bone Morphogenetic Protein (BMP) Response Element (BRE) (AID 2282933). The note with it: HepG2 BMP response element reporter, Attagene transcription factor profiling; actives raise or lower the signal. In a few lines:
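Gain- or loss-of-signal was derived by bidirectional fitting against DMSO controls. The signal came from reporter mRNA, measured by RT-PCR and capillary electrophoresis, in HepG2 cells transiently carrying multiple reporter units and dosed for 24 h.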

Experiment [19] can be described thus: ATG_ERE_CIS: Attagene CIS-FACTORIAL HepG2 Assay for Estrogen Response Element (ERE) (AID 2282940). The following applies: HepG2 ERE cis-reporter, Attagene RNA transcript; actives raise or lower the signal. In outline: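 HepG2, transient cis-reporter units, 24 h exposure. RNA isolated, oligo(dT) RT, reporter-specific PCR, FAM extension, HpaI cut, CE detection. Gain/loss-of-signal vs DMSO.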

The source made the active and inactive calls. Rule for the calls: active = hit-call score of the fitted dose curve at least 0.9, where 1 is the maximum; inactive = score below 0.9.

The term AC50 denotes the midpoint of the concentration-response curve, whichever way the signal moves.

Transcription factor E2F1 (Homo sapiens), sequence (Q01094 whole entry, looked up): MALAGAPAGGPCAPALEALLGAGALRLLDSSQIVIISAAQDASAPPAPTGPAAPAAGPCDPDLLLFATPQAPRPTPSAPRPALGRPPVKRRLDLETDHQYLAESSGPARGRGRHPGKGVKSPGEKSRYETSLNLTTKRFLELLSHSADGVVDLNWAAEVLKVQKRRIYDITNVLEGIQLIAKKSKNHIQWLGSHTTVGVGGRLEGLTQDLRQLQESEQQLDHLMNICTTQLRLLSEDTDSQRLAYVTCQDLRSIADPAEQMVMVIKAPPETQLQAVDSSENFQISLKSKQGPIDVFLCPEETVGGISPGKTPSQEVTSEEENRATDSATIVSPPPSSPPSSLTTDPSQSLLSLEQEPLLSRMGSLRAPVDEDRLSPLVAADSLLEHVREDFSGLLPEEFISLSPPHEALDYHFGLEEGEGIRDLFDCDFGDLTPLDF
Aryl hydrocarbon receptor (Homo sapiens), sequence (P35869 whole entry, looked up): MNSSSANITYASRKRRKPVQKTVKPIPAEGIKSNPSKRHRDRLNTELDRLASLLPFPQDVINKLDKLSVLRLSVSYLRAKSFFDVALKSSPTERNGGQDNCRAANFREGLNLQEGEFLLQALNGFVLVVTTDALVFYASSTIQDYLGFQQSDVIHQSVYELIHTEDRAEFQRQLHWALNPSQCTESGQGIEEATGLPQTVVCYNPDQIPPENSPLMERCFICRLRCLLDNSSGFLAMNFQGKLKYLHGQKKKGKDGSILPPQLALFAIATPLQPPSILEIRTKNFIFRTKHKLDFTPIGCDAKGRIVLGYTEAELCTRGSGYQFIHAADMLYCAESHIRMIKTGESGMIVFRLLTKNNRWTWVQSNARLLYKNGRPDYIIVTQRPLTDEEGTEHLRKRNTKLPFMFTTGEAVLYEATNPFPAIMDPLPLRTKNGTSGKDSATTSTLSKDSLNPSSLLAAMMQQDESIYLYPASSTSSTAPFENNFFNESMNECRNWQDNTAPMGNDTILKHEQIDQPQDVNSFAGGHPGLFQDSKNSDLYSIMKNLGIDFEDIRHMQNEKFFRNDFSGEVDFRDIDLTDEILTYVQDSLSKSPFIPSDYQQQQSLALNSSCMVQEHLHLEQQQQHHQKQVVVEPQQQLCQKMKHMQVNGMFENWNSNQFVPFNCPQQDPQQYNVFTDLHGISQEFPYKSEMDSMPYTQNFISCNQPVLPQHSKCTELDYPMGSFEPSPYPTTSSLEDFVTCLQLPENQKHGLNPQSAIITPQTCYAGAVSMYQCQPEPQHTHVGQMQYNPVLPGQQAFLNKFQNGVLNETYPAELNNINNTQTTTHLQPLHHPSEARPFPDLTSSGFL
CCAAT/enhancer-binding protein beta (Homo sapiens), sequence (P17676 whole entry, looked up): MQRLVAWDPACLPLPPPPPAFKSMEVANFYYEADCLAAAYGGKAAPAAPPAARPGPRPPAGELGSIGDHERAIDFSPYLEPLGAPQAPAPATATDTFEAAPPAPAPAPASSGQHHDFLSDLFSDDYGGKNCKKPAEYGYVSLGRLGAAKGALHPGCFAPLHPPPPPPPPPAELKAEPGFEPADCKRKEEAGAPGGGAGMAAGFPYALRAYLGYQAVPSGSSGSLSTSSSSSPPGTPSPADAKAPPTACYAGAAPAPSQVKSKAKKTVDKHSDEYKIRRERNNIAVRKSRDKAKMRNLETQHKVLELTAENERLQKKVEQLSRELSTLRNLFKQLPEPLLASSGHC
Retinoic acid receptor alpha (Homo sapiens), sequence (P10276 whole entry, looked up): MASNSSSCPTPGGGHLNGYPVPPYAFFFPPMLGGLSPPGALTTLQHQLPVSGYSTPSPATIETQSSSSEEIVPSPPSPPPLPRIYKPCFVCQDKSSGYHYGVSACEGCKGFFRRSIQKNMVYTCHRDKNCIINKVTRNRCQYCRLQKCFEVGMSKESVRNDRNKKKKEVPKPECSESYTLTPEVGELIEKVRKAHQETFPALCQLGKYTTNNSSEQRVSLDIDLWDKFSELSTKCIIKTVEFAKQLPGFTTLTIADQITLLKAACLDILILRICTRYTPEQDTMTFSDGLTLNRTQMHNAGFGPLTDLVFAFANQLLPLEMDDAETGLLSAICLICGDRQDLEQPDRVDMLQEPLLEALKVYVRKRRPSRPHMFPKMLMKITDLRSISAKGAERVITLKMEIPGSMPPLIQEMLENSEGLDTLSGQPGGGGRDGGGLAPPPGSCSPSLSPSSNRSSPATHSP

With `COC(C)(C)CCO`, the result in [1], in experiment [2], in experiment [3], in experiment [4], in [5] and in experiment [6] was inactive. Further, the outcome in experiment [7], in experiment [8], in experiment [9], in experiment [10], in experiment [11] and in experiment [12] was inactive. In addition, the result in experiment [13], in experiment [14], in experiment [15], in experiment [16] and in experiment [17] was inactive.
Regarding `CCOc1ccc(N=Nc2ccc(C=Cc3ccc(N=Nc4ccc(OCC)cc4)cc3S(=O)(=O)O)c(S(=O)(=O)O)c2)cc1`, the result in [1], in experiment [2], in experiment [6], in [7], in experiment [8] and in [9] was inactive. The result in experiment [10], in [11], in experiment [13], in experiment [14], in [16] and in experiment [17] was inactive. Further, the AC50 in experiment [4] was 12.2 µM (active); in experiment [18], 7.28 µM (active).
Regarding `CCC1(c2ccccc2)C(=O)NCNC1=O`, the compound was classed as inactive in experiment [2], in [3], in experiment [4], in experiment [5], in [6] and in experiment [7]. In addition, the outcome in experiment [8], in experiment [9], in experiment [10], in experiment [11], in experiment [12] and in [13] was inactive. Moreover, the result in experiment [14], in experiment [15], in experiment [16] and in [17] was inactive.
In the case of `C#CC(C)(O)CC(C)C` (configuration not stated), the compound was called inactive in experiment [2], in [3], in experiment [4], in experiment [5], in experiment [6] and in experiment [18]. The call in experiment [7], in experiment [8], in experiment [9], in experiment [10], in experiment [12] and in [13] was inactive. The compound was classed as inactive in experiment [14], in experiment [15], in experiment [16] and in experiment [17].
Consider `CC(C)(C)C1=CC(=O)C(C(C)(C)C)=CC1=O`, for which the result in [1], in [4], in experiment [6], in experiment [18], in experiment [8] and in [9] was inactive. Besides, the result in experiment [10], in [12] and in [14] was inactive. In addition, the AC50 in experiment [2] was 87.6 µM (active); in [7] it was 26.8 µM (active); in experiment [11], 50 µM (active); in [13], 36.6 µM (active); in [15] it was 50 µM (active); in [16], 68.3 µM (active). Besides, in experiment [17], the half-maximal activity concentration (AC50) was 81.7 µM (active).
Consider `CC(C)NCC(O)COc1ccc(CC(N)=O)cc1` (configuration not stated), for which the call in [2], in [3], in experiment [4], in experiment [6], in experiment [18] and in experiment [7] was inactive. For the same compound, the compound was classed as inactive in experiment [8], in experiment [9], in experiment [10], in experiment [11], in [12] and in experiment [19]. The call in experiment [13], in [14], in experiment [16] and in experiment [17] was inactive.
`CC=Cc1ccc(OC)c(OC)c1`: the outcome in experiment [1], in experiment [3], in experiment [4], in experiment [5], in [6] and in experiment [18] was inactive. In addition, the compound was called inactive in experiment [8], in experiment [9], in [10], in experiment [11], in experiment [12] and in experiment [13]. In addition, the call in [14], in experiment [15], in experiment [16] and in experiment [17] was inactive.
On to `CCCC(=O)C(CC)Sc1ccoc1C` (configuration not stated), for which the compound was called inactive in experiment [2], in experiment [3], in [4], in experiment [6], in [18] and in experiment [7]. Further, the outcome in experiment [9], in experiment [10], in experiment [11], in experiment [12], in experiment [13] and in experiment [14] was inactive. Moreover, the compound was called inactive in [16] and in experiment [17]. The concentration at half-maximal activity (AC50) in experiment [5] was 26.5 µM (active); in experiment [19], 88.9 µM (active).

These data come from PubChem BioAssay (EPA / NIEHS).
